The whole screen tested about 330,000 compounds, of which about 100 (0.03%) were called active. About 1% were inconclusive and are not listed. Calls follow the shape of the dose curve; as a rule, active = well fitted inhibition curve with a large enough effect; inconclusive = small, poorly fitted or top-dose-only effect; inactive = flat fitted curve, though single readings scatter. The full list was thinned out, with actives kept by preference.
These compounds were tested on Chaperonin Mm-Cpn (Methanococcus maripaludis) (assay: Inhibitors of TCP-1 ring complex (TRiC) of Methanococcus maripaludis (MmCpn): qHTS). Conditions: purified Mm-Cpn ATPase, ADP Transcreener TR-FRET; series mostly up to 76.9 µM; activity, negative = inhibition: at the top concentration.
From the text: The eukaryotic chaperonin TRiC (for TCP-1 ring complex) is an essential and conserved chaperone required for the folding and activation of 10-15% of the proteins encoded by the human genome. […] The TRiC complex consist of two stacked 7-9 membered rings, each containing a central cavity. Substrates are folded within the cavity in an ATP-dependent manner. TRiC is a complex of eight different, essential proteins. As each of the genes encoding the eight subunits is essential for cell viability and no protocol has been developed to over-express this enzyme to high levels. That is why several groups studying the TRiC chaperonin have turned to the archaeal homolog of TRiC, Methanococcus maripaludis (Mm-CPN), and have used this enzyme as a model system for the study of the type II chaperonin family. Small molecule inhibitors of the Mm-CPN enzyme would be extremely useful to study the mechanism of chaperonin activity. Importantly, TRiC and Mm-CPN both require ATP hydrolysis for function. Furthermore, the ATP binding sites are highly conserved among these type II chaperonins. This provides us with an easy, well tested and straightforward assay to identify inhibitors of chaperonin activity. The Mm-CPN assay was developed in 1536-well plate format using the HTRF Transcreener ADP assay kit (Cisbio, Bedford, MA). This assay applied the time resolved fluorescence resonance energy transfer (TR-FRET) principle. ATP in the presence of Mm-CPN is converted to ADP + Pi. An antibody labeled with Eu3+-Cryptate specific and bound to ADP labeled with […] (d2) competes with the unlabeled ADP generated by Mm-CPN. The resulting TR-FRET signal is inversely proportional to the concentration of ADP in the sample. In this assay a reduction in TR-FRET signal is observed with ATP turnover. NIH Chemical Genomics Center [NCGC] NIH Molecular Libraries Probe Centers Network [MLPCN] MLPCN Grant: DA030554-01A1 Assay Submitter (PI): Judith Frydman, Stanford University
Purified Mm-CPN was supplied by the laboratory of Dr. Judith Frydman. Protein samples were stored at -80C as single use aliquots. Protein was thawed in ambient temperature water bath and placed on ice once thawed. Buffer was prepared fresh day of screen. The buffer composition below was used to prepare the working solution of the Mm-CPN protein and ATP substrate. The buffer is comprised of 30 mM TRIS pH 7.4, 100mM KCl, 5mM MgCl2, and 1mM DTT. A final concentration of 25nM Mm-CPN and 10uM ATP per well were used in the screen. Instructions according to the manufacturer were followed for the ADP Transcreener kit. Used 1536 well Greiner white, medium binding (MB), solid bottom plates. Plates were read on the PerkinElmer EnVision plate reader using Excitation = 320 nm and Emission = […], 665 nm. Protocol- 1.Dispense 1.5ul per well of working [Mm-CPN] = 50nM (or 75 ng / well) 2.Spin plate at 1000 rpm for 30 seconds 3.23nl of compound transferred per well 4.Incubate at 37degC for 10 minutes 5.Dispense 1.5ul per well of working [ATP] = 20uM 6.Incubate at 37degC for 30 minutes 7.Dispense 3ul per well of Anti-ADP Cryptate / ADP-d2 mix (prepared as instructed by Cisbio) 8.Incubate at ambient for 30 minutes 9.Read using EnVision
% is scaled to controls: 0 for no effect and ±100 for the full control effect; potency is read from the fitted curve at half-maximal effect.
Also: nearly all actives have a fitted effect of over 80% in size.
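For Potency in this document: enzyme at 25 nM with ATP substrate at 10 µM during the reaction.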

activity, negative = inhibition, inactive:
Nc1c(Cl)cc(S(N)(=O)=O)cc1S(N)(=O)=O 0.708%
NC(=O)C1CCN(c2nc(-c3cccc(F)c3)cs2)CC1 0.604%
CC(=O)Nc1ccc(S(=O)(=O)N2CCN(S(=O)(=O)c3cccs3)CC2)cc1 0.0491%
CC(C)c1ccc(N2CCN(C(=O)c3ccccc3NC(=O)/C=C(\C(=O)O)c3ccccc3)CC2)cc1 1.56%
Cc1ccc2nc(SCc3nnc(-c4ccccc4[N+](=O)[O-])o3)c(C#N)cc2c1 0.0284%
FC(F)(F)c1ccc(CN2C[C@@H]3C(c4ccccc4)C4(c5ccccc5)CC3(C4)[C@H]2c2ccccc2)cc1 (stereo partly specified) -1.8%
CCn1cc(C(=O)NCc2ccc(OC)cc2OC)c(=O)c2ccc(C)nc21 0.0766%
Cc1ccccc1N1CCN(CCCN2C(=O)C3CCCCN3C2=O)CC1 (stereo unspecified) -0.311%
CCOC(=O)C1=C(CC)OC(N)=C(C#N)C1c1ccc(F)cc1F (stereo unspecified) -1.36%
Cc1ccc(S(=O)(=O)N(Cc2cccc([N+](=O)[O-])c2)C(=O)N2CCN(C)CC2)cc1 1.85%
CCOC(=O)c1cc(-c2ccc(Cl)s2)nc2c1c(C)nn2C -7.1%
Cc1cc(S(=O)(=O)NCc2ccccn2)c(Cl)cc1Cl -1.27%
Cc1ccc(NC(=O)Nc2cccnc2)cc1 1.12%
CCN(CC)CCN1C(=O)C(=O)/C(=C(/O)c2cnn(-c3ccccc3)c2C)C1c1cccs1 (stereo unspecified) -1.3%
CCOc1ccc(NC(=O)CN(C)C(=O)CSc2ccccc2)cc1OCC -1.05%
COC(=O)c1ccc(Nc2ncnc3sccc23)cc1 -13.1%
Cc1nc(-c2ccc(F)cc2)c(CC(=O)Nc2cccc(S(=O)(=O)N3CCOCC3)c2)s1 -1.11%
CC(=O)c1cn(CCCCCCCCCCn2cc(C(C)=O)c(=O)[nH]c2=O)c(=O)[nH]c1=O -3.31%
O=S(=O)(Nc1ccc(Oc2ncccn2)c(Cl)c1)c1ccc(F)cc1 -0.624%
CCN(CC)S(=O)(=O)c1ccc(CNC(=O)CN2C(=O)NC3(CCc4ccccc43)C2=O)cc1 (stereo unspecified) -3.53%
CC(C)C(NC(=O)c1c(F)cccc1F)C(=O)NCc1ccncc1 (stereo unspecified) -4.23%
COc1cc(C(c2c(NC(=O)c3ccco3)sc(C)c2C)N2CCOCC2)cc(OC)c1OC (stereo unspecified) -2.89%
COc1cccc(NS(=O)(=O)c2ccc(-c3coc(C)n3)cc2)c1 1.38%
CCN(CC(=O)Nc1cc(Cl)ccc1C)C(=O)CSCc1ccccc1 1.09%
CCOC(=O)c1sc(NC(=O)CSc2nc3c(c(=O)n2-c2ccccc2)SCC3)c(C(=O)OCC)c1C -1.33%
CC(=O)Nc1cccc(C(=O)OCC(=O)NCc2cc(C)c(O)c(C)c2)c1 0.893%
COc1cccc(-n2c(N)cc(=O)nc2SCC(=O)Nc2cc(C)on2)c1 0.0443%
CCC1CCCCN1C(=O)CSc1nc(C)cc(C)n1 (stereo unspecified) -8.6%
Cc1ccc(-n2c(C)cc(/C=C(\C#N)C(=O)NCC3CCCO3)c2C)cc1 (stereo unspecified) -2.2%
Cc1nn(-c2ccccc2)nc1C(=O)OCC(=O)N1CCCCC1C (stereo unspecified) -2.18%
O=C(CCC(=O)c1ccccc1)NCc1cccc(C(F)(F)F)c1 -0.0071%
Cc1ccc2nc(-c3ccccn3)cc(C(=O)Nc3ccc4c(c3)OCO4)c2c1 -7.87%
O=C1OC2(CCCCC2)CC2=C1C1O[C@](c3ccsc3)(Cc3ccccc31)O2 -2.46% [at 15.4 µM]
CCOc1ccc(C(CCc2ccccc2)NC(=O)c2ccc(OC)c(OC)c2)cc1OCC (stereo unspecified) 0.0376%
COc1cc(C2C(C(=O)c3sc(C)nc3C)=C(O)C(=O)N2CCN(C)C)cc(OC)c1OC (stereo unspecified) -0.311%
Cc1ccc(CNC(=O)c2ccccc2CCc2ccccc2)cc1 -0.428%
CCC1SC(CC)C(=O)N(CC(=O)NC2CCCCC2)C1=O (stereo unspecified) 0.875%
Cn1c2ccc(F)cc2c2nnc(NN)nc21 -3.17%
CC(C)(C)c1ccc(S(=O)(=O)N2CCN(C(=O)c3ccc4c(c3)C(=O)N(Cc3ccncc3)C4=O)CC2)cc1 -0.64%

Potency, active:
O=C(Nc1ccncc1)c1cc(-c2ccccn2)nc2ccc(Br)cc12 44.7 µM
CCOC(=O)Cc1csc(NC(=O)COc2ccc3c(C)cc(=O)oc3c2)n1 44.7 µM
